Measured values taken from PubChem BioAssay (EPA / NIEHS).
Activity calls are given as the source filed them. How the source made its calls: active means hit-call score of the fitted dose curve at least 0.9, where 1 is the maximum; inactive means score below 0.9.

How the values were obtained:
[1] = ATG_CRE_CIS: Attagene CIS-FACTORIAL HepG2 Assay for human cAMP Responsive Element (CRE) binding protein 3 (AID 2282926); details: HepG2 CRE cis-reporter, Attagene multiplexed mRNA; actives raise or lower the signal
How it was run: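 Endogenous CRE-binding activity in HepG2 is reported through a cis-regulated transfected reporter. Following a day of exposure, mRNA levels are determined by reverse transcription PCR and fluorescent fragment analysis; fits run in both directions versus DMSO.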

[2] = target: CCAAT/enhancer-binding protein beta (Homo sapiens) (UniProt P17676); test: ATG_C_EBP_CIS: Attagene CIS-FACTORIAL HepG2 Assay for human CCAAT/Enhancer Binding Protein (C/EBP) beta (AID 2282927); details: HepG2 Attagene cis-factorial transcription factor reporter; actives raise or lower the signal
How it was run: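 HepG2 transiently transfected with multiplexed reporter units under cis-regulatory promoters reporting endogenous C/EBPb activity. After 24 h exposure, reporter mRNA assayed by RT-PCR, fluorescent labelling, HpaI digestion and capillary electrophoresis; bidirectional fitting versus DMSO.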

[3] = ATG_CMV_CIS: Attagene CIS-FACTORIAL HepG2 Assay for human CMV (Internal Marker) (AID 2282928); details: HepG2 CMV promoter reporter, transcription factor profiling; actives raise or lower the signal;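 further: endpoint acts as a background internal control marker rather than a target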
How it was run: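 CMV internal-marker background readout in transiently transfected HepG2 cells bearing cis-regulated reporter units. Reporter mRNA is measured 24 h after dosing by RT-PCR and capillary electrophoresis, with bidirectional fitting against DMSO.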

[4] = ATG_DR4_LXR_CIS: Attagene CIS-FACTORIAL HepG2 Assay for human Liver X Receptor (LXR), DR4 submotif (AID 2282929); details: HepG2 Attagene DR4 cis-reporter, mRNA transcription; actives raise or lower the signal
How it was run: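 Total RNA from 24 h-treated, MRTU-transfected HepG2 cells underwent reverse transcription, PCR, fluorescent primer extension and restriction digestion before capillary electrophoresis. Both increases and decreases in reporter signal were fitted against DMSO.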

[5] = target: Aryl hydrocarbon receptor (Homo sapiens) (UniProt P35869); test: ATG_Ahr_CIS: Attagene CIS-FACTORIAL HepG2 Assay for human Aryl Hydrocarbon Receptor (Ahr) (AID 2282930); details: HepG2 AhR cis-factorial reporter transcription; actives raise or lower the signal
How it was run: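 HepG2 cells transiently transfected with cis-element-driven multiplexed reporter units; endogenous AhR activity read as reporter mRNA 24 h after dosing, via RT-PCR, 6-FAM labelling, HpaI digestion and capillary electrophoresis. Bidirectional fit relative to DMSO.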

[6] = ATG_AP_1_CIS: Attagene CIS-FACTORIAL HepG2 Assay for human Activator Protein 1 (AP-1) (AID 2282931); details: HepG2 Attagene cis-factorial AP-1 reporter mRNA; actives raise or lower the signal
How it was run: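 HepG2, transient cis-reporter transfection; 24 h; readout RT-PCR/CE fluorescence; DMSO baseline, gain and loss fitted.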

[7] = ATG_AP_2_CIS: Attagene CIS-FACTORIAL HepG2 Assay for human Activator Protein 2 (AP-2) (AID 2282932); details: HepG2 AP-2 cis-reporter, Attagene transcription factor profiling; actives raise or lower the signal
How it was run: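 HepG2 cells transiently transfected with cis-element reporter units and exposed for 24 h. Reporter mRNA measured by RT-PCR, FAM labelling, HpaI digestion and capillary electrophoresis. Changes in either direction fitted relative to DMSO.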

[8] = ATG_BRE_CIS: Attagene CIS-FACTORIAL HepG2 Assay for human Bone Morphogenetic Protein (BMP) Response Element (BRE) (AID 2282933); details: HepG2 BMP response element reporter, Attagene transcription factor profiling; actives raise or lower the signal
How it was run: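 Endogenous transcription factor activity read in transiently transfected HepG2 cells after 24 h chemical exposure. Bidirectional curve fitting against DMSO; readout is reporter transcript level by RT-PCR with capillary electrophoresis of labelled products.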

[9] = target: Retinoic acid receptor alpha (Homo sapiens) (UniProt P10276); test: ATG_DR5_RAR_CIS: Attagene CIS-FACTORIAL HepG2 Assay for human Retinoic Acid Receptor Alpha (RARE), DR5 submotif (AID 2282934); details: HepG2 Attagene cis-factorial RARE DR5 reporter, mRNA; actives raise or lower the signal
How it was run: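 HepG2 cells transiently transfected with multiplexed reporter units; DR5 cis-element drives reporter through endogenous transcription factors. After 24 h dosing, reporter mRNA quantified by RT-PCR, fluorescent labeling, HpaI digestion and capillary electrophoresis; bidirectional fitting versus DMSO.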

[10] = target: Transcription factor E2F1 (Homo sapiens) (UniProt Q01094); test: ATG_E2F_CIS: Attagene CIS-FACTORIAL HepG2 Assay for human E2F Transcription Factor 1 (AID 2282935); details: HepG2 Attagene cis-reporter, E2F reporter RNA transcripts; actives raise or lower the signal
How it was run: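 Endogenous E2F1 activity read through cis-promoter reporter units transfected into HepG2. After 24 h compound treatment, reporter mRNA measured by RT-PCR, HpaI digestion and capillary electrophoresis. Bidirectional fit versus DMSO.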

[11] = ATG_M_61_CIS: Attagene CIS-FACTORIAL HepG2 Assay for M61 Transcription Factor (Internal Marker) (AID 2282937); details: HepG2 Attagene CIS-FACTORIAL M61 internal marker reporter; actives raise or lower the signal
How it was run: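 Transfect HepG2 with MRTUs; dose 24 h; isolate RNA; reverse-transcribe with DNase I treatment; PCR-amplify, FAM-label and cut with HpaI for 2 h at 37 C; resolve by CE. Bidirectional fitting against DMSO.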

[12] = ATG_EGR_CIS: Attagene CIS-FACTORIAL HepG2 Assay for human Early Growth Response 1 (EGR1) (AID 2282938); details: HepG2 Attagene CIS-FACTORIAL EGR reporter mRNA; actives raise or lower the signal
How it was run: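 After a 24 h treatment of transiently transfected HepG2 cells, total RNA was reverse-transcribed and reporter sequences PCR-amplified, labelled and run on capillary electrophoresis. Reporters sit under cis-regulatory promoters sensing endogenous factors.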

[13] = ATG_M_19_CIS: Attagene CIS-FACTORIAL HepG2 Assay for M19 Transcription Factor (Internal Marker) (AID 2282939); details: HepG2 Attagene CIS-FACTORIAL M19 internal marker reporter; actives raise or lower the signal
How it was run: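 Internal marker readout, fitted in both directions against DMSO, from HepG2 cells carrying transfected cis-element reporter constructs; RT-PCR and capillary electrophoresis of reporter mRNA after 24 h exposure.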

[14] = ATG_ERE_CIS: Attagene CIS-FACTORIAL HepG2 Assay for Estrogen Response Element (ERE) (AID 2282940); details: HepG2 ERE cis-reporter, Attagene RNA transcript; actives raise or lower the signal
How it was run: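 After 24 h compound treatment, RNA from transfected HepG2 cells was reverse-transcribed, reporter cDNA PCR-amplified, FAM-labelled, HpaI-cut and resolved by capillary electrophoresis. ERE-driven cis reporter transcripts reflect endogenous factors; gain or loss scored against DMSO.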

[15] = ATG_Ets_CIS: Attagene CIS-FACTORIAL HepG2 Assay for human Erythroblast Transformation Specific (ETS) (AID 2282941); details: HepG2 ETS cis-reporter transcription, actives raise or lower the signal
How it was run: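 HepG2 cells transfected with multiple cis-regulated reporter units measuring endogenous ETS-driven transcription, 24 h after dosing. Reporter mRNA quantified by RT-PCR with capillary electrophoresis; bidirectional fit relative to DMSO.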

[16] = ATG_FoxO_CIS: Attagene CIS-FACTORIAL HepG2 Assay for human Forkhead box O (FoxO) (AID 2282943); details: HepG2 Attagene cis-reporter, FoxO element, mRNA; actives raise or lower the signal
How it was run: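 HepG2 cells transiently transfected with cis-element-driven reporter units report endogenous FoxO activity. After 24 h chemical exposure, reporter mRNA quantified by RT-PCR, fluorescent labeling, HpaI digestion and capillary electrophoresis; bidirectional fit versus DMSO.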

[17] = ATG_GATA_CIS: Attagene CIS-FACTORIAL HepG2 Assay for human GATA Binding Protein (AID 2282944); details: HepG2 GATA cis-element reporter, Attagene multiplex mRNA; actives raise or lower the signal
How it was run: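 Reporter transcripts from a GATA cis-regulated unit, among multiplexed reporters in transfected HepG2 cells, were measured by RT-PCR with capillary electrophoresis after 24 h dosing. Induction or loss scored relative to DMSO.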

[18] = ATG_GLI_CIS: Attagene CIS-FACTORIAL HepG2 Assay for human Zinc Finger Protein GLI1 (AID 2282945); details: HepG2, Attagene cis-factorial reporter mRNA, GLI element; actives raise or lower the signal
How it was run: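 Transiently transfected HepG2 cells report endogenous transcription factor activity via cis-element-driven reporter units. After 24 h compound exposure, reporter mRNA was measured by RT-PCR with capillary electrophoresis; bidirectional fitting against DMSO baseline.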

[19] = ATG_E_Box_CIS: Attagene CIS-FACTORIAL HepG2 Assay for human Enhancer Box (E-box) (AID 2282936); details: HepG2 E-box cis-reporter transcription, actives raise or lower the signal
How it was run: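 HepG2 cells transiently transfected with multiplexed cis-element reporter units, dosed 24 h; reporter mRNA quantified by RT-PCR, 6-FAM labelling, HpaI digestion and capillary electrophoresis. E-box (USF1) signal fitted bidirectionally vs DMSO.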

[20] = target: Hepatocyte nuclear factor 3-beta (Homo sapiens) (UniProt Q9Y261); test: ATG_FoxA2_CIS: Attagene CIS-FACTORIAL HepG2 Assay for human Forkhead box A2 (FOXA2) (AID 2282942); details: HepG2 cis-reporter transcription factor activity, 24 h; actives raise or lower the signal
How it was run: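 24 h dosing of HepG2 bearing cis-reporter constructs; mRNA readout by RT-PCR/CE fluorescence; bidirectional fit, DMSO baseline.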

Measured: AC50

Hepatocyte nuclear factor 3-beta (Homo sapiens), sequence (Q9Y261 whole entry, looked up): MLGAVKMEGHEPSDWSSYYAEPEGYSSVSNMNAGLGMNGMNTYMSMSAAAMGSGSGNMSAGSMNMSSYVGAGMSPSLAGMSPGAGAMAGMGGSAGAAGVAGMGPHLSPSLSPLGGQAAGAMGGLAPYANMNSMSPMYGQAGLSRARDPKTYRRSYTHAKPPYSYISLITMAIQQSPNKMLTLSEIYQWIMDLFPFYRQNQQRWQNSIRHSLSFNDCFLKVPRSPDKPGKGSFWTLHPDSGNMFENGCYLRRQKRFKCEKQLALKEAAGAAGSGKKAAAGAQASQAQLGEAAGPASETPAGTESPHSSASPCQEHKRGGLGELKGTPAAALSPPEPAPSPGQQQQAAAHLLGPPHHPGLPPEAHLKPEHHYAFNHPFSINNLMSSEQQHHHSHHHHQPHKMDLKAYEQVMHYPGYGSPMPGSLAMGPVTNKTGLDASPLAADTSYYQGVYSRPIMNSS
Aryl hydrocarbon receptor (Homo sapiens), sequence (P35869 whole entry, looked up): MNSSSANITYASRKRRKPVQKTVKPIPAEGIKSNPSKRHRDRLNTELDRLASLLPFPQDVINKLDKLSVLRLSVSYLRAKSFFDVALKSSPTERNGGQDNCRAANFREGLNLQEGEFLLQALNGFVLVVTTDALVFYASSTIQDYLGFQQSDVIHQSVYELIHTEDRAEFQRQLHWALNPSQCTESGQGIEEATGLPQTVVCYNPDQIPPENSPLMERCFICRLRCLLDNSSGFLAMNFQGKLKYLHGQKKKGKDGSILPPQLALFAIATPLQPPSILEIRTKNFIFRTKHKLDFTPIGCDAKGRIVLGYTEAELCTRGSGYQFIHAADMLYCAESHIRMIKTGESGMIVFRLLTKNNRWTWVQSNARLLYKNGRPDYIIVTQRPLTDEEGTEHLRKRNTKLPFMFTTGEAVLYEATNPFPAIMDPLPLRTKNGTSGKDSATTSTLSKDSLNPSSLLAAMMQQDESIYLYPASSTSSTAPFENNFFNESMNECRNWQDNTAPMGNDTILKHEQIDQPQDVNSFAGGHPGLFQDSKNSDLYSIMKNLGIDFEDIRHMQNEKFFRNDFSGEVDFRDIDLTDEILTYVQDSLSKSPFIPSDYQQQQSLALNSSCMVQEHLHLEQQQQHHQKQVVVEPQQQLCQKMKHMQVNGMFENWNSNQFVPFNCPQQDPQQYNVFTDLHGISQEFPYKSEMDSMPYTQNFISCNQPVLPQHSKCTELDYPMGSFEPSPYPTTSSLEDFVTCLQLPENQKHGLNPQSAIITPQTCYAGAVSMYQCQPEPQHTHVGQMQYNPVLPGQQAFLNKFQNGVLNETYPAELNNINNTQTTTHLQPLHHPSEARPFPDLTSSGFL
Transcription factor E2F1 (Homo sapiens), sequence (Q01094 whole entry, looked up): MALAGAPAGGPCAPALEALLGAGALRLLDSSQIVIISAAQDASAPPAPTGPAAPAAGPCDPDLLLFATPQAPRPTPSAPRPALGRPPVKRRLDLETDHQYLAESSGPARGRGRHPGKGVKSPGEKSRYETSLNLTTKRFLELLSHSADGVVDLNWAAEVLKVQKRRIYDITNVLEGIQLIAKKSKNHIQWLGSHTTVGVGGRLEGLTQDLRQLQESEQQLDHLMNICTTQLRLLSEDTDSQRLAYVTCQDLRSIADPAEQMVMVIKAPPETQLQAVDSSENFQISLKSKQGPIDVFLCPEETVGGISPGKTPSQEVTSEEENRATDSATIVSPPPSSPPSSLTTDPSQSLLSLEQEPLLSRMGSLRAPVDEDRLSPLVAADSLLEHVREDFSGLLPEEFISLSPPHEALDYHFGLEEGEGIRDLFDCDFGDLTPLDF
Retinoic acid receptor alpha (Homo sapiens), sequence (P10276 whole entry, looked up): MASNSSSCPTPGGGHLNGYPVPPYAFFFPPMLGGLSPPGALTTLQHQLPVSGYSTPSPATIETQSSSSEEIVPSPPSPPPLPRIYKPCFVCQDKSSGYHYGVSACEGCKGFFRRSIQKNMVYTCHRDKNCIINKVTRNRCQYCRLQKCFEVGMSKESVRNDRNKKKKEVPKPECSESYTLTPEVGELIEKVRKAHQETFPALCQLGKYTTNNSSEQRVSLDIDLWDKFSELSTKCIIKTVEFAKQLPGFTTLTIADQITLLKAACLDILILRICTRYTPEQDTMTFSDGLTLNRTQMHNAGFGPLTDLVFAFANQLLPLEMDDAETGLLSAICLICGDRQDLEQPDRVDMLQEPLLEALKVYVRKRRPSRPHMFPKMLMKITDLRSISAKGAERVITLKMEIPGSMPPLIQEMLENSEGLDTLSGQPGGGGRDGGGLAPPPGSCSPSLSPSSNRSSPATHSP
CCAAT/enhancer-binding protein beta (Homo sapiens), sequence (P17676 whole entry, looked up): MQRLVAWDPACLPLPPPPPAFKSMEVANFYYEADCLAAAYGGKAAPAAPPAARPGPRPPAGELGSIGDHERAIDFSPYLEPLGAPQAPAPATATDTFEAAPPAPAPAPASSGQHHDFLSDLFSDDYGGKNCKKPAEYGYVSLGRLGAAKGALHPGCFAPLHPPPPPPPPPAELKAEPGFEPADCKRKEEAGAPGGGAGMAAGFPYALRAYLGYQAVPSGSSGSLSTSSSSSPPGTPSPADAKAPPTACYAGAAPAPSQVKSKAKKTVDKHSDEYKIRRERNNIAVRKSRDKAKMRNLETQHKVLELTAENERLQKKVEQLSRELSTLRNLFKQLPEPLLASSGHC

COc1c2ccoc2cc2oc(=O)ccc12
not listed: [19] | [20]
inactive: all other assays above

CCCCCCCCC(=O)OCC
not listed: [7] | [20]
inactive: all other assays above

CC(C)(C)c1n[nH]c(=O)n(N)c1=O
not listed: [9] | [17]
inactive: all other assays above

CCOCC(=O)O
not listed: [15] | [19]
inactive: all other assays above

CCC(Cc1ccccc1)(C(=O)c1ccc(N2CCOCC2)cc1)N(C)C (stereo not given)
active: [6] 72.1 µM | [19] 17 µM | [12] 31.6 µM | [14] 5.54 µM
not listed: [9] | [11] | [17]
inactive: all other assays above

C=CC=CC=CCCCCC
not listed: [7]
inactive: all other assays above

CC1(C)O[C@@H]2C[C@H]3[C@@H]4C[C@H](F)C5=CC(=O)C=C[C@]5(C)[C@@]4(F)[C@@H](O)C[C@]3(C)[C@]2(C(=O)CO)O1
active: [14] 4.27 µM
not listed: [12] | [19]
inactive: all other assays above

CCCCCCCCCCCSCC(=O)O
active: [4] 48.8 µM | [19] 100 µM | [12] 82.6 µM
not listed: [9]
inactive: all other assays above

CC[C@H]1OC(=O)[C@H](C)[C@@H](O[C@H]2C[C@@](C)(OC)[C@@H](O)[C@H](C)O2)[C@H](C)[C@@H](O[C@@H]2O[C@H](C)C[C@H](N(C)C)[C@H]2O)[C@](C)(O)C[C@@H](C)C(=NOCOCCOC)[C@H](C)[C@@H](O)[C@]1(C)O
active: [14] 37.6 µM
not listed: [9]
inactive: all other assays above

OCCc1ccncc1
not listed: [7] | [15]
inactive: all other assays above

CC(=O)NS(=O)(=O)c1ccc(N)cc1
not listed: [7]
inactive: all other assays above

NC(=O)NNC(N)=O
not listed: [7] | [17]
inactive: all other assays above

c1ccc(CNCc2ccccc2)cc1
not listed: [7]
inactive: all other assays above

CCCCCCCC/C=C\CCCCCCCC(=O)O
active: [4] 48.7 µM | [6] 137 µM
not listed: [9]
inactive: all other assays above

C=CCCCCCCCCC(=O)OCCCC
not listed: [7] | [12]
inactive: all other assays above
